From PubChem BioAssay (EPA / NIEHS)
Inconclusive results are not listed. Calls of active or inactive are those of the source. Rule for the calls, unless noted: active = hit-call score of the fitted dose curve at least 0.9, where 1 is the maximum; inconclusive = response in the unintended direction; inactive = score below 0.9.

How the values were obtained:
[1] = CPHEA_Stoker_NIS_Cytotoxicity: Cytotoxicity Assessment for CPHEA's Radioactive Iodide Uptake (RAIU) Assay for Sodium/Iodide Symporter (NIS) Inhibition, Stoker and Laws Labs (AID 2283897);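 for AC50: active means loss of ATP signal versus DMSO meaning cytotoxicity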
Summary of the method: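 Viability in hNIS-HEK293T-EPA cells is scored as a drop in luciferase-detected ATP following 2-hour room-temperature exposure (0.001–100uM; triplicate wells, three cell passages), with DMSO as negative control.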

[2] = test system: Sodium/Iodide Symporter (NIS), SLC5A5 (gene 6528); assay: CPHEA_Stoker_NIS_Inhibition_RAIU: CPHEA's Radioactive Iodide Uptake (RAIU) Assay for Sodium/Iodide Symporter (NIS) Inhibition, Stoker and Laws Labs (AID 2283841)
Summary of the method: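 Test chemicals, six concentrations from 0.001 to 100uM in 0.5% DMSO, were co-incubated with carrier-free 125I (final 329pM) on hNIS-HEK293T-EPA monolayers in pH 7.4 HEPES-buffered HBSS. Plates stood 2 hours at room temperature, then were washed cold and counted.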

[3] = CEETOX_H295R_OHPREG_noMTC: CeeTox H295R High-throughput Steroidogenesis Assay for OH-Pregnenolone (OHPREG), maximum tolerated concentration (MTC) filtered results only (AID 2283912; active = hit-call score of the fitted dose curve at least 0.9, where 1 is the maximum; inactive = score below 0.9); conditions: actives raise or lower the signal
Summary of the method: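 H295R human adrenal cells, forskolin-prestimulated (10 uM, 48 h), then exposed to test chemical in 0.1% DMSO for 48 h. 17alpha-hydroxypregnenolone in medium measured by HPLC-MS/MS after MTBE extraction; bidirectional fit versus DMSO, concentrations not MTC-filtered.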

[4] = CEETOX_H295R_OHPROG_noMTC: CeeTox H295R High-throughput Steroidogenesis Assay for OH-Progesterone (OHPROG), maximum tolerated concentration (MTC) filtered results only (AID 2283914; active = hit-call score of the fitted dose curve at least 0.9, where 1 is the maximum; inactive = score below 0.9); conditions: actives raise or lower the signal
Summary of the method: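 H295R human adrenal cells prestimulated 48 h with 10 uM forskolin, then exposed 48 h to test chemical (0.1% DMSO final). Medium 17alpha-hydroxyprogesterone extracted with MTBE, quantified by HPLC-MS/MS; bidirectional fit versus DMSO, concentrations not MTC-filtered.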

[5] = CEETOX_H295R_ANDR_noMTC: CeeTox H295R High-throughput Steroidogenesis Assay for Androstenedione (ANDR), maximum tolerated concentration (MTC) filtered results only (AID 2283915; active = hit-call score of the fitted dose curve at least 0.9, where 1 is the maximum; inactive = score below 0.9); conditions: actives raise or lower the signal
Summary of the method: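 H295R cells, passage 10 or below, prestimulated 48 h with 10 uM forskolin, then exposed 48 h to chemical in 0.1% DMSO. Medium androstenedione extracted with MTBE, quantified by HPLC-MS/MS; concentrations not MTC-filtered; bidirectional fit versus DMSO.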

[6] = CEETOX_H295R_PROG_noMTC: CeeTox H295R High-throughput Steroidogenesis Assay for Progesterone (PROG), maximum tolerated concentration (MTC) filtered results only (AID 2283920; active = hit-call score of the fitted dose curve at least 0.9, where 1 is the maximum; inactive = score below 0.9); conditions: actives raise or lower the signal
Summary of the method: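 H295R human adrenal cells were prestimulated 48 h with 10 uM forskolin, then exposed 48 h to test chemical (0.1% DMSO final). Progesterone in medium was quantified by HPLC-MS/MS; bidirectional fitting versus DMSO, concentrations not MTC-filtered.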

[7] = CEETOX_H295R_TESTO_noMTC: CeeTox H295R High-throughput Steroidogenesis Assay for Testosterone (TESTO), maximum tolerated concentration (MTC) filtered results only (AID 2283924; active = hit-call score of the fitted dose curve at least 0.9, where 1 is the maximum; inactive = score below 0.9); conditions: actives raise or lower the signal
Summary of the method: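 H295R cells prestimulated 48 h with 10 uM forskolin, then exposed 48 h to chemicals in 0.1% DMSO final. Testosterone in medium quantified by MTBE extraction and HPLC-MS/MS; bidirectional fit versus DMSO, concentrations […] filtered by MTT-based maximum tolerated concentration.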

[8] = target: human Thyroid hormone Receptor beta (TRb), THRB (gene 7068) (UniProt P10828); assay: ATG_hTRb_XSP2: Attagene TRANS-FACTORIAL Multi-Species (XSP2) HepG2 Assay for human Thyroid hormone Receptor beta (TRb) (AID 2283840);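 note: actives raise reporter mRNA so potency reflects agonist-like gain of signal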
Summary of the method: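 Activity of exogenous human TRb–Gal4 fusion measured by reporter mRNA from RT-PCR and capillary electrophoresis, 24 h after dosing transfected HepG2. 6-alpha-fluorotestosterone (3 nM) and norgestrel (1.5 nM) present. Gain-of-signal fit relative to DMSO.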

[9] = CEETOX_H295R_11DCORT_noMTC: CeeTox H295R High-throughput Steroidogenesis Assay for 11-Deoxycortisol (11DCORT), maximum tolerated concentration (MTC) filtered results only (AID 2283911; active = hit-call score of the fitted dose curve at least 0.9, where 1 is the maximum; inactive = score below 0.9); conditions: actives raise or lower the signal
Summary of the method: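 Values carry no filtering for maximum tolerated concentration: medium from forskolin-primed (10 uM, 48 h) H295R cells after 48 h chemical exposure (0.1% DMSO) was MTBE-extracted, and 11-deoxycortisol quantified by reverse-phase HPLC-MS/MS. Fitting was bidirectional against DMSO.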

[10] = CEETOX_H295R_CORTISOL_noMTC: CeeTox H295R High-throughput Steroidogenesis Assay for Cortisol, maximum tolerated concentration (MTC) filtered results only (AID 2283916; active = hit-call score of the fitted dose curve at least 0.9, where 1 is the maximum; inactive = score below 0.9); conditions: actives raise or lower the signal
Summary of the method: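 H295R adrenal cells were pre-stimulated 48 h with 10 uM forskolin, then exposed 48 h to test chemical in 0.1% DMSO. Medium cortisol was measured by MTBE extraction and HPLC-MS/MS; bidirectional fit versus DMSO, concentrations not MTC-filtered.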

[11] = CEETOX_H295R_CORTIC_noMTC: CeeTox H295R High-throughput Steroidogenesis Assay for Corticosterone (CORTIC), maximum tolerated concentration (MTC) filtered results only (AID 2283917; active = hit-call score of the fitted dose curve at least 0.9, where 1 is the maximum; inactive = score below 0.9); conditions: actives raise or lower the signal
Summary of the method: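 H295R, 10 uM forskolin prestim 48 h → test chem (0.1% DMSO final) 48 h → media MTBE extraction → HPLC-MS/MS corticosterone. Bidirectional fit vs DMSO baseline; no MTT-based MTC filtering.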

[12] = CEETOX_H295R_DOC_noMTC: CeeTox H295R High-throughput Steroidogenesis Assay for DOC, maximum tolerated concentration (MTC) filtered results only (AID 2283918; active = hit-call score of the fitted dose curve at least 0.9, where 1 is the maximum; inactive = score below 0.9); conditions: actives raise or lower the signal
Summary of the method: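 H295R cells prestimulated 48 h with 10 uM forskolin, then exposed 48 h to test chemical (0.1% DMSO final). Medium 11-deoxycorticosterone extracted with MTBE, quantified by HPLC-MS/MS; bidirectional fit versus DMSO, concentrations not MTC-filtered.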

[13] = target: Thyroid hormone receptor alpha (Rattus norvegicus) + Thyroid hormone receptor beta (Rattus norvegicus) (UniProt P18113+P63059); assay: TOX21_TR_LUC_GH3_Agonist_Followup: Tox21 GH3 Thyroid Hormone Receptor Agonism Luciferase Follow-Up Assay (AID 2283939)
Summary of the method: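 Rat GH3 cells (1,500/well) in serum-free assay medium, treated with 15-point series, 92 uM to 5 nM final, for 24 h at 37C. Luciferase via ONE-Glo luminescence; gain of signal fitted against DMSO, T3 positive control.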

human Thyroid hormone Receptor beta (TRb), THRB (gene 7068), sequence (P10828 whole entry, looked up, the tested form may be a part): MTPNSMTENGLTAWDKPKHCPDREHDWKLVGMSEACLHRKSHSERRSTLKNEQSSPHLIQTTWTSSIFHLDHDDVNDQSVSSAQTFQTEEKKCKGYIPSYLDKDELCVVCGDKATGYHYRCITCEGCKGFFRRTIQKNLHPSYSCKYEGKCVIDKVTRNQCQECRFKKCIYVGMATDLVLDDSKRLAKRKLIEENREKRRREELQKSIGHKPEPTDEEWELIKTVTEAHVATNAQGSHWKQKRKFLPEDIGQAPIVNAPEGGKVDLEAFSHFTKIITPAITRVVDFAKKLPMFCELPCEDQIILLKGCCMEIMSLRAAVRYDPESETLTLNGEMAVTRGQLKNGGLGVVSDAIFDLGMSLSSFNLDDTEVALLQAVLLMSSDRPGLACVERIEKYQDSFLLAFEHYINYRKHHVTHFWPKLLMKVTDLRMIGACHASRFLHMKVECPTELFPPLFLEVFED
Thyroid hormone receptor alpha (Rattus norvegicus) + Thyroid hormone receptor beta (Rattus norvegicus), sequence (P63059 whole entry, looked up): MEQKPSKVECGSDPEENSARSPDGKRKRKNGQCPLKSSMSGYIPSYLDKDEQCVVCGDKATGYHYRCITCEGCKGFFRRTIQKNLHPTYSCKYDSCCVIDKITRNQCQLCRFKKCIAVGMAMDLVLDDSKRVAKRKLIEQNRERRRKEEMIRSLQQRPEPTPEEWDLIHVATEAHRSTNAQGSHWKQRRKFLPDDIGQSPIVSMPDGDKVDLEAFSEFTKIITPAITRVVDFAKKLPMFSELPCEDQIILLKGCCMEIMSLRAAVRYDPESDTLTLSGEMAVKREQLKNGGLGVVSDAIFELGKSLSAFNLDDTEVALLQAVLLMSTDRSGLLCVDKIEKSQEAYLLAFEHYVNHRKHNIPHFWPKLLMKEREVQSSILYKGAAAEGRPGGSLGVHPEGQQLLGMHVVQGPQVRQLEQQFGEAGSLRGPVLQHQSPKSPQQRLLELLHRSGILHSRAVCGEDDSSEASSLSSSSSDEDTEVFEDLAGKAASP
Thyroid hormone receptor alpha (Rattus norvegicus) + Thyroid hormone receptor beta (Rattus norvegicus), sequence (P18113 whole entry, looked up): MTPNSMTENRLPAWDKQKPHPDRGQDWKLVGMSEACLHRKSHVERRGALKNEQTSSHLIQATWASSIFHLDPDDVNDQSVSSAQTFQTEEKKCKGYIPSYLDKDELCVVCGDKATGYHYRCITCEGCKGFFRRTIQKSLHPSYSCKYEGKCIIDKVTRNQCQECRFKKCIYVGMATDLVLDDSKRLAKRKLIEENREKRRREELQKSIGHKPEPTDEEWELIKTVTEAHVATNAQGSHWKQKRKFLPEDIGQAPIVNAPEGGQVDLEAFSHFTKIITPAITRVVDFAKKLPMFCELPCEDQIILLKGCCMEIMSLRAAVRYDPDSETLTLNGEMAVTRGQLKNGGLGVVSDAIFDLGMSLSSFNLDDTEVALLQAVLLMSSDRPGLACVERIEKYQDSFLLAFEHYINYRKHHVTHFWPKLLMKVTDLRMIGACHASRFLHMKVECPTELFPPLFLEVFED

CN(C)c1ccc(N=NS(=O)(=O)O)cc1
outcome [1]: inactive

CN(C)c1ccc(Cc2ccc(N(C)C)cc2)cc1
outcome [2]: inactive
outcome [1]: inactive

CCCCC(CC)COC(=O)c1ccc(C(=O)OCC(CC)CCCC)cc1 (stereo not given)
outcome [3]: inactive
outcome [4]: inactive
outcome [5]: inactive
outcome [6]: inactive
outcome [7]: inactive

Clc1nc(Cl)c(Cl)c(Cl)c1Cl
outcome [8]: inactive
outcome [2]: inactive
outcome [1]: inactive

O=c1[nH]c2ccc(S(=O)CCN3CCC(Cc4ccc(F)cc4)CC3)cc2o1 (stereo not given)
outcome [2]: inactive
outcome [1]: inactive

CCOc1cccc(-n2cc(C(=O)N3CCN(c4cc(C(=O)O)c5ccccc5c4)CC3)nc2-c2ccc(C)cc2)c1
AC50 [2]: 83.6 µM (active)
AC50 [1]: 6.27 µM (active)

CC(C)=CCC/C(C)=C\CO
outcome [9]: inactive
outcome [3]: inactive
outcome [4]: inactive
outcome [5]: inactive
AC50 [10]: 61.5 µM (active)
AC50 [11]: 57.7 µM (active)
outcome [12]: inactive
outcome [6]: inactive
outcome [7]: inactive
outcome [13]: inactive

Cn1c(=O)cc(Oc2ccc(F)cc2F)c2cnc(NCC(C)(C)O)nc21
outcome [1]: inactive

COc1cccc(-c2ccc(/C=C\CN3CCCCCC3)cc2Cl)c1
outcome [2]: inactive
outcome [1]: inactive

Cc1[nH]cnc1C[C@H]1CCc2c(C)c3ccccc3n2C1=O
outcome [2]: inactive
outcome [1]: inactive

O=C(O)c1cc(N=Nc2ccc(S(=O)(=O)Nc3ccccn3)cc2)ccc1O
outcome [2]: inactive
outcome [1]: inactive

CCOC(=O)c1ccc(C2CCC(NC[C@H](O)COc3ccc(O)c(NS(C)(=O)=O)c3)CC2)cc1 (stereo not given in full)
outcome [1]: inactive

O=C(OC[C@H]1O[C@@H](OC(=O)c2cc(O)c(O)c(OC(=O)c3cc(O)c(O)c(O)c3)c2)[C@H](OC(=O)c2cc(O)c(O)c(OC(=O)c3cc(O)c(O)c(O)c3)c2)[C@@H](OC(=O)c2cc(O)c(O)c(OC(=O)c3cc(O)c(O)c(O)c3)c2)[C@@H]1OC(=O)c1cc(O)c(O)c(OC(=O)c2cc(O)c(O)c(O)c2)c1)c1cc(O)c(O)c(OC(=O)c2cc(O)c(O)c(O)c2)c1
outcome [2]: inactive
outcome [1]: inactive
